Measured values from ChEMBL document CHEMBL1157539, “Thousands of chemical starting points for antimalarial lead identification” (Nature, 2010).

Key:
Assay type in all cases: functional
Plasmodium falciparum [1] = assay: GSK_TCMDC: Inhibition of Plasmodium falciparum 3D7 in whole red blood cells, using parasite LDH activity as an index of growth. Test compounds present at 2uM
Plasmodium falciparum [2] = assay: GSK_TCMDC: Inhibition of Plasmodium falciparum Dd2 in whole red blood cells, using parasite LDH activity as an index of growth. Test compounds present at 2uM
HepG2 = assay: GSK_TCMDC: Percent inhibition of human HepG2 cell line. Test compounds present at 10uM.

| Compound | Inhibition (Plasmodium falciparum [1]) [%] | Inhibition (Plasmodium falciparum [2]) [%] | Inhibition (HepG2) [%] |
| --- | --- | --- | --- |
| COc1ccccc1C1CCN(C2CCC(NC(=O)/C=C/c3cccc(Cl)c3)CC2)CC1 (configuration not stated) | 92 | 20 | 54 |
| Fc1cc(Cl)ccc1Nc1ccnc2cc(I)ccc12 | 90 | 10 | 11 |
| COc1ccccc1C1CCN(C2CCC(NC(=O)/C=C/c3ccc(OC(F)(F)F)cc3)CC2)CC1 (configuration not stated) | 82 | 11 | 65 |
| COc1ccc(CCNC(=O)c2cnc3c(c2)nc(-c2c[nH]c(-c4ccccc4)n2)n3CCc2c[nH]cn2)cc1 | 96 | 70 | 16 |
| O=C(c1cccc(-c2ccc(-c3nc4cc(C(F)(F)F)ccc4[nH]3)cc2)c1)N1CCCCC1CN1CCC(O)C1 (configuration not stated) | 92 | 100 | 19 |
| CCOc1cc(C(=O)NCCCN2CCN(c3cccc(Cl)c3)CC2)ccc1-c1nc2cc(Cl)c(F)cc2[nH]1 | 96 | 19 | 16 |
| CN(C)CC(O)C(O)(c1ccccc1)c1ccc(F)cc1.Cl (configuration not stated) | 93 | 10 | 0 |
| Cc1nc(-c2nc(NCc3ccccn3)ncc2-c2ccsc2)sc1C | 92 | 87 | 0 |
| O=C(N[C@@H](CC1CCCCC1)C(=O)NC1CCCCC1)c1ccc(O)c(-c2cccc(C(F)(F)F)c2)c1 | 100 | 95 | 0 |
| Cc1nc(-c2ccc(-c3ccc(C(=O)Nc4ccc(I)c(OCC5CCCN5C)c4)cc3)c(C)c2)no1.Cl (configuration not stated) | 97 | 39 | 100 |
| c1ccc(CN2CCC(NCc3ccc(-c4cncc5ccccc45)cc3)CC2)cc1 | 98 | 19 | 21 |
| Clc1ccc2c(NN=Cc3cccs3)ccnc2c1 | 100 | 96 | 0 |
| Cc1ccc(/C=C/C(=O)NCCCCCN2CCC(c3c[nH]c4ccccc34)CC2)cc1 | 86 | 7 | 36 |
| O=C(NCC1CCN(CC2CCCCC2)C1)c1cc(-c2cccc(Cl)c2)cs1.O=C(O)C(F)(F)F (configuration not stated) | 85 | 8 | 51 |
| Cc1cccc2nc(-c3ccc(-c4cccc(NC(=O)NCc5cccc(F)c5)c4)s3)[nH]c12 | 88 | 8 | 24 |
| COc1ccc(Nc2nccc(NCCNC(=O)Nc3cc(C)ccc3C)n2)cc1 | 85 | 0 | 10 |
| O=C(C=Cc1ccc(Cl)c(Cl)c1)NCCCCCN1CCCC(CCCNS(=O)(=O)c2cccc(C(F)(F)F)c2)C1 (configuration not stated) | 94 | 33 | 81 |
| Cc1c[nH]c(CCNC(=O)c2cc(-c3ccc(Cl)cc3)cs2)n1 | 100 | 7 | 12 |
| CCOC(=O)C1=C(C)N=c2sc(=Cc3ccccc3O)c(=O)n2C1c1ccc(OC)c2ccccc12 (configuration not stated) | 97 | 38 | 0 |
| Clc1ccc(CNc2ccnc(NCCc3coc4ccccc34)n2)c(Cl)c1 | 86 | 39 | 26 |
| Cc1cccc(-c2ccc(CNC3CCN(CC4Cn5c(=O)ccc6ccc(F)c4c65)CC3)cn2)c1.O=C(O)C(F)(F)F (configuration not stated) | 90 | 2 | 0 |
| O=C(Nc1cccc(CN2CCN(Cc3cccc(O)c3)CC2)c1)c1cc2ccccc2s1.O=C(O)C(F)(F)F | 86 | 54 | 13 |
| O=C(O)C(F)(F)F.c1ccc(CNCCn2c(-c3ccc4c(c3)CCO4)nc3c(N4CCCC4)cccc32)cc1 | 82 | 85 | 9 |
| c1nc(CCNc2nc(Nc3ccc4c(c3)OCO4)nc(NC3CCCC3)n2)c[nH]1 | 80 | 0 | 0 |
| CCCCc1cc(N2CCC(NC(C)=O)C2)nc(Nc2ccc(C)cc2)n1 (configuration not stated) | 95 | 1 | 2 |
| Cl.Nc1nc(N)c2c(ccc3nn(S(=O)(=O)N4CCCC4)cc32)n1 | 95 | 0 | 69 |
| CCCC(=O)Nc1ccc(OCCCN(Cc2ccccc2F)c2ccc(C#N)c(C(F)(F)F)c2)cc1 | 89 | 93 | 7 |
| COc1ccc(N2CCN(CCCCNC(=O)c3ccc(/C=C/c4ccc(Cl)c(Cl)c4)cc3)CC2)c(OC)c1 | 100 | 51 | 51 |
| Cc1ccc(S(=O)(=O)NC2=NC(=N)N(OCc3ccc(Cl)c(Cl)c3)C(C)(C)N2)cc1 | 88 | 0 | 0 |
